Measured values taken from PubChem BioAssay AID2517 (National Center for Advancing Translational Sciences (NCATS), 2010).
Several values for one entry are separate records, joined by “and”; a condition that tells them apart may be missing. Equal values may be shown once. About 1,200 (0.34%) of roughly 350,000 compounds were called active. Roughly 3% stayed inconclusive and do not appear here. Calls come from the whole dose curve; as a rule, active = well fitted inhibition curve with a large enough effect; inconclusive = small, poorly fitted or top-dose-only effect; inactive = no such curve, though single readings can be large or run the other way. The entries come from a sample that favours actives as a whole.

Molecular target: DNA repair nuclease/redox regulator APEX1 (Homo sapiens) (UniProt P27695)
Sequence (P27695 whole entry, looked up): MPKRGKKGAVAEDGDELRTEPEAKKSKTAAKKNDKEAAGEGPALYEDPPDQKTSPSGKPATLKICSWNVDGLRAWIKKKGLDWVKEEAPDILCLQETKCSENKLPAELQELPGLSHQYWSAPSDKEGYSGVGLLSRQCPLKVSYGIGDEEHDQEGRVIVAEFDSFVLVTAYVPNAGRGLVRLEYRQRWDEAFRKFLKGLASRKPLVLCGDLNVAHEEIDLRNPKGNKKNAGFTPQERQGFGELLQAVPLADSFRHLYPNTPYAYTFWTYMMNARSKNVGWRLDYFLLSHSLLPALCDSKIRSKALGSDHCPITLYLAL
Test: qHTS Assay for Inhibitors of the Human Apurinic/apyrimidinic Endonuclease 1 (APE1); note: nearly all actives have a fitted effect of over 55% in size;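 for activity change, negative = inhibition: plate controls were vehicle for no effect and reference inhibitor for full effect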
Settings: recombinant APE1, TAMRA/BHQ-2 abasic DNA cleavage fluorescence; activity change, negative = inhibition: at 65.8 µM (top of the series)
Procedure, shortened: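 Substrate: short duplex with […] THF abasic site, 5'-TAMRA and 3'-BHQ-2, 50 nM final. APE1 at 0.75 nM, preincubated 15 min RT with compound. Fluorescence increase from first to third read measured activity.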
Potency is the fitted concentration of half-maximal effect.

Activity change, negative = inhibition, inactive:
NC(=O)CCN1CCN(S(=O)(=O)/C=C/c2ccccc2)CC1 -12.8%, CC(C)[C@@H](OCc1ccccc1)[C@H](C)/C=N\OC[C@@H](C)[C@H](OCc1ccccc1)C(C)C -2.11% [at 12.4 µM], OC(CCl)CCl 0.823%, COC(=O)c1ccc(C(NC(=O)OCc2ccccc2)/C(C)=C/[C@@H](C)C(=O)NCc2cc(C)on2)cc1 (some centres not stated) 0.278%, O=C1N[C@@H](c2ccccc2)COC(=O)[C@H](Cc2ccc(F)cc2)C/C=C\C[C@@H]1CC(=O)N(CCO)Cc1ccccc1 27.2%, CC/C=C\C/C=C\C/C=C\C/C=C\C/C=C\C/C=C\CCC(=O)NCCc1ccc(O)c(O)c1 -1.09%, COc1ccc2c3c1OC1CC(O)C=C[C@@]31CCN(C)C2 (some centres not stated) 16.1%, O=C(NCCc1ccco1)c1nn(Cc2ccccc2)c(=O)c2ccccc12 -6.32%, CCOC(=O)C1=NOC(Cn2cc(C(C)=O)c(=O)[nH]c2=O)C1 (configuration not stated) 1.23%, COc1ccc(/C=C(\C#N)C(=O)OCC(=O)N(C)C2CCS(=O)(=O)C2)cc1 (configuration not stated) -0.493%, CC(C)C[C@@H](CC(=O)N[C@@H](CCC(=O)O)CC(=O)O)NC(=O)[C@@H]1CCCC[C@H]1NC(=O)C[C@@H](NC(=O)C[C@H](Cc1c[nH]c2ccccc12)NC(=O)[C@@H]1CCCC[C@H]1N)C(C)C -3.05%, O=C(Nc1nc(-c2ccco2)c(-c2ccco2)s1)c1ccco1 11.9%, CC(C)=CCN1CCC2(CCc3ccccc32)CC1 -0.233%, O=C(CSc1nc2ccccc2c(=O)[nH]1)Nc1nc(-c2ccc(Br)cc2)cs1 -13.4%, CC(C)(C)n1ncc2c(=O)n(Cc3ccc(C(=O)c4ccccc4)cc3)cnc21 -0.344%, CC(C)C1=CC2=CC[C@@H]3[C@](C)(CO)CCC[C@]3(C)C2CC1 (some centres not stated) 0.19%, COc1ccccc1N1CCN(CC(=O)NC(=O)NCc2ccco2)CC1 2.75%, COc1ccc2[nH]c(=S)cc(C)c2c1 17.4%, Cc1cccc(-c2cc(=O)c3cc(C)ccc3o2)c1 -8.53%, CS(=O)(=O)NC(=O)CCC/C=C\C[C@H]1C(=O)C[C@@H](O)[C@@H]1/C=C/[C@H](O)COc1ccccc1 1.1%, OC[C@H]1O[C@@H](n2cnc3c(N[C@H]4CC5CCC4C5)ncnc32)[C@H](O)[C@@H]1O (some centres not stated) 13.8%, Cc1ccc(C(=O)Nc2ccc3c(c2)OCO3)cc1S(=O)(=O)N1CCCCC1 -8.39%, COc1cccc([C@@H]2Oc3ccc(Br)cc3C(=O)[C@H]2OC(=O)NCCc2ccc(OC)c(OC)c2)c1 4.49%, COc1ccccc1CNc1ccnc(-c2c(C)noc2C)n1 -1.54%, NC(=O)C1CCN(c2nc(-c3cccc(F)c3)cs2)CC1 16.9%, S=C(NCCCc1cnc[nH]1)NCCCN(Cc1ccc(Cl)c(Cl)c1)c1ccc(Br)cn1 -1.31%, C[C@H]1CCC[C@@]2(C)CCCC[C@]12O 9.26%, Cc1cc(C(=O)OCC(=O)N2c3ccccc3NC(=O)C2(C)C)c(C)n1-c1ccccc1 -7.54%, COc1ccccc1NC(=O)CSc1nc2sc3c(c2c(=O)n1-c1ccccc1)CCN(C)C3 34.8%, Nc1nc2c(nc(Cl)n2C2OC(CO)C(O)C2O)c(=O)[nH]1 (configuration not stated) 12.3%, CCCCS(=O)(=O)N1C2=NC(C(=O)OC)=C(C(=O)OC)[C@@H]3N(Cc4ccccc4)c4ccccc4[C@]23C[C@H]1C(=O)OC -4.13% [at 12.4 µM], CCOc1ccc(OCC)c(NC(=O)CCS(=O)(=O)c2ccc(C)cc2)c1 -15.2%, Cc1cc(C)c2c(=O)[nH]c(SCC(=O)Nc3ccc(Br)cc3)nc2n1 5.12%, C[C@H]1COC(=O)[C@H](CC(=O)OC(C)(C)C)C/C=C\C[C@@H](CC(=O)N[C@H](CO)Cc2ccccc2)C(=O)N1 4.54%, CCOC(=O)c1sc2nc(CSCC(=O)OCc3ccc(C(=O)OC)o3)[nH]c(=O)c2c1C 0.388%, COC(=O)C1(C)C=CCN1C(=O)c1ccccc1 (configuration not stated) 10.2%, NC(=O)c1sc(-c2ccsc2)cc1N 1.82%, COC(=O)CC1c2ccccc2C(Cc2ccc(OC)cc2)=C(C)N1C(=O)OC (configuration not stated) -8.37% [at 12.4 µM], COc1ccccc1CNc1ncnc2ccc(-c3c(C)noc3C)cc12 -3.18%, O=C(CN1C(=O)c2cccc3cccc(c23)C1=O)N1CCCCC1 0.89%, CCOC(=O)c1ccc[n+](CC(=O)Nc2ccccc2OC(F)F)c1 0.0835%, CO[C@H]1COC(=O)[C@@H](OCc2ccccc2)/C=C\[C@H](C)[C@@H](OC)COC(=O)[C@H](OCc2ccccc2)/C=C\[C@@H]1C 33.1% [at 12.4 µM], COc1ccc2c(=O)cc(-c3ccccc3)oc2c1O -7.77%, CC(Oc1ccccc1)C(=O)N[C@@H]1C(=O)N2[C@@H]1SC(C)(C)[C@@H]2C(=O)O (some centres not stated) -2.93% [at 21 µM], c1ccc2cc(C3=NCCN3)ccc2c1 -6.2%, O=C(OCC(COC(=O)c1ccccc1)(COC(=O)c1ccccc1)COC(=O)c1ccccc1)c1ccccc1 5.41%, COC(=O)C(C(=O)OC)[C@@H](NC=O)c1ccccc1 0.907%

Potency, active:
Cc1ccc(-c2nc(SCC(=O)Nc3ccccc3OC(F)F)c3c(C)c(C(=O)O)sc3n2)cc1 39.8 µM, CSc1nnc(SCc2nc3sc(C(=O)O)c(C)c3c(=O)[nH]2)s1 25.1 µM, C[N+](C)(CCCCCC[N+](C)(C)CCCN1C(=O)c2cccc3cccc(c23)C1=O)CCCN1C(=O)c2cccc3cccc(c23)C1=O 10 µM and 4.74 µM, Cc1ccc(C(=O)O)cc1-c1ccc(/C=C2\SC(=O)N(CC(=O)Nc3ccc4c(c3)OCO4)C2=O)o1 7.52 µM, O=C1N[C@H](Cc2c[nH]c3ccccc23)COC(=O)[C@H](Cc2ccc(F)cc2)C/C=C\C[C@H]1CC(=O)N(CCO)Cc1ccccc1 21.2 µM, COc1ccc(-c2nn(-c3ccccc3)cc2/C=C2/SC(=S)N(CCCC(=O)O)C2=O)c(C)c1 29.9 µM, O=C(CN1CCN(S(=O)(=O)/C=C/c2ccccc2)CC1)NC(=O)NCc1ccco1 22.4 µM

Potency, inactive:
Cc1nnc(SCC2=C(C(=O)O)N3C(=O)C(NC(=O)Cn4nc(C)c(Cl)c4C)C3SC2)s1 (configuration not stated), C/C=C/C1=C(C(=O)O)N2C(=O)[C@@H](NC(=O)[C@H](N)c3ccc(O)cc3)[C@H]2SC1, OCCC(O)CO (configuration not stated)
